Test results as given in PubChem BioAssay AID1159580 (chemical genetic matrix, 2015).
Several values for one entry are separate records, joined by “and”; a condition that tells them apart may be missing. Equal values may be shown once. About 2,000 (36%) of roughly 5,500 compounds were called active. Another 18% or so got no clear call; they are omitted. Cut-off read from the data, not from the text of the source: active = normalized growth mostly below about 0.91 (no sharp cut-off); inconclusive = no clear call, values can overlap the other calls; inactive = mostly above about 0.92. Some of the results follow. Where a SMILES comes first, the peptide text is derived from it. Bridges are numbered along the chain shown (N, C = ends). [ ]: non-standard residue; d: D form. The star is where a group is joined. ξ: configuration not given here. ξDab(CH2SO3H) = NC(CCNCS(=O)(=O)O)C(=O)O; Heptanoyl(6-Me) = CC(C)CCCCC(=O)*; Dab = NCC[CH](N)C(=O)O

Assay: chemical genetic growth profiling, strain panel (AID 1159580);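 note: tested at 20 µM; growth read once vehicle control cultures reached saturation at 30 °C; 1 = growth at the plate median or of vehicle wells; lower values mean less growth of the strain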
Conditions: S. cerevisiae deletion strains, growth OD

Measured: normalized growth

CCC(C)C1NC(=O)C(CCNCS(=O)(=O)O)NC(=O)C(NC(=O)C(CCNCS(=O)(=O)O)NC(=O)C(NC(=O)C(CCNCS(=O)(=O)O)NC(=O)CCCCC(C)C)C(C)O)CCNC(=O)C(C(C)O)NC(=O)C(CCNCS(=O)(=O)O)NC(=O)C(CCNCS(=O)(=O)O)NC(=O)C(C(C)CC)NC1=O (stereo unspecified) ({Heptanoyl(6-Me)}-[ξDab(CH2SO3H)]T[ξDab(CH2SO3H)][Dab][ξDab(CH2SO3H)]II[ξDab(CH2SO3H)][ξDab(CH2SO3H)]T; lactam 4-C; configuration not given here)
inactive: locus YAL013W, strain DEP1, hits give low values 1 | locus YAL021C, strain ccr4, hits give low values 0.93 | locus YAL026C, strain drs2, hits give low values 0.989 | locus YAL030W, strain snc1, hits give low values 0.99 | locus YBL061C, strain skt5, hits give low values 0.981 | locus YBR009C, strain hhf1, hits give low values 0.971 | locus YBR021W, strain FUR4, hits give low values 1.02 | locus YBR023C, strain chs3, hits give low values 0.985 | locus YBR171W, strain sec66, hits give low values 0.995 | locus YBR229C, strain ROT2, hits give low values 0.987 | locus YBR231C, strain swc5, hits give low values 1 | locus YBR279W, strain paf1, hits give low values 1 | locus YCL011C, strain gbp2, hits give low values 0.996 | locus YCL016C, strain dcc1, hits give low values 0.994 | locus YCL029C, strain bik1, hits give low values 0.955 | locus YCL061C, strain MRC1, hits give low values 0.996 | locus YCL069W, strain vba3, hits give low values 0.978 | locus YCR088W, strain abp1, hits give low values 0.976 | locus YDL005C, strain med2, hits give low values 1.01 | locus YDL035C, strain GPR1, hits give low values 0.989 | locus YDL040C, strain nat1, hits give low values 0.972 | locus YDL074C, strain BRE1, hits give low values 1 | locus YDL101C, strain DUN1, hits give low values 0.992 | locus YDL134C, strain PPH21, hits give low values 0.993 | locus YDL185W, strain tfp1, hits give low values 0.935 | locus YDL192W, strain arf1, hits give low values 0.965 | locus YDR001C, strain nth1, hits give low values 0.992 | locus YDR069C, strain doa4, hits give low values 0.961 | locus YDR101C, strain arx1, hits give low values 0.983 | locus YDR137W, strain rgp1, hits give low values 1.03 | locus YDR150W, strain NUM1, hits give low values 0.97 | locus YDR159W, strain sac3, hits give low values 0.95 | locus YDR162C, strain NBP2, hits give low values 0.98 | locus YDR195W, strain ref2 0.946 | locus YDR297W, strain sur2, hits give low values 0.998 | locus YDR318W, strain mcm21, hits give low values 0.956 | locus YDR334W, strain swr1, hits give low values 0.959 | locus YDR335W, strain msn5, hits give low values 0.984 | locus YDR388W, hits give low values 0.972 | locus YDR392W, strain spt3, hits give low values 1.02 | locus YDR502C, strain sam2, hits give low values 0.976 | locus YEL003W, strain gim4, hits give low values 0.996 | locus YEL037C, strain rad23, hits give low values 0.969 | locus YEL061C, strain CIN8 (second series), hits give low values 0.978 | locus YEL061C, strain CIN8, hits give low values 0.982 | locus YER015W, strain faa2, hits give low values 0.996 | locus YER016W, strain bim1, hits give low values 0.997 | locus YER110C, hits give low values 0.98 | locus YER111C, strain swi4, hits give low values 1 | locus YER155C, strain BEM2 (second series), hits give low values 1.01 | locus YER155C, strain BEM2, hits give low values 0.984 | locus YER167W, strain BCK2, hits give low values 0.964 | locus YFR010W, strain ubp6, hits give low values 0.979 | locus YGL078C, strain dbp3, hits give low values 0.968 | locus YGL086W, strain mad1, hits give low values 0.972 | locus YGL167C, strain pmr1, hits give low values 0.967 | locus YGL173C, strain kem1, hits give low values 0.984 | locus YGL227W, strain vid30, hits give low values 0.988 | locus YGL240W, strain doc1, hits give low values 1 | locus YGL248W, strain PDE1, hits give low values 0.988 | locus YGL253W, strain hxk2, hits give low values 0.993 | locus YGR078C, strain PAC10, hits give low values 0.999 | locus YGR135W, strain pre9, hits give low values 0.988 | locus YGR229C, strain SMI1, hits give low values 1.01 | locus YGR252W, strain gcn5, hits give low values 1.1 | locus YHR013C, strain ard1, hits give low values 0.978 | locus YHR027C, strain rpn1, hits give low values 1 | locus YHR030C, strain SLT2, hits give low values 0.98 and 1.01 | locus YHR079C, strain IRE1 (second series), hits give low values 0.966 | locus YHR079C, strain IRE1, hits give low values 0.971 | locus YHR094C, strain hxt1, hits give low values 0.952 | locus YHR129C, strain ARP1, hits give low values 0.98 | locus YHR142W, strain chs7, hits give low values 0.982 | locus YHR200W, strain rpn10, hits give low values 0.951 | locus YIL066C, strain RNR3, hits give low values 0.977 | locus YIL073C, strain SPO22, hits give low values 0.975 | locus YIL125W, strain kgd1, hits give low values 0.969 | locus YIR030C, strain dcg1, hits give low values 0.967 | locus YJL092W, strain hpr5, hits give low values 0.987 | locus YJL095W, strain BCK1 (second series), hits give low values 0.987 | locus YJL095W, strain BCK1, hits give low values 0.974 and 0.981 | locus YJL115W, strain asf1, hits give low values 0.975 | locus YJL129C, strain trk1, hits give low values 1.08 | locus YJL134W, strain LCB3, hits give low values 0.976 | locus YJL154C, strain vps35, hits give low values 0.98 | locus YJL164C, strain tpk1, hits give low values 0.994 | locus YJL166W, strain qcr8, hits give low values 0.986 | locus YJL168C, strain set2, hits give low values 0.966 | locus YJL187C, strain SWE1 (second series), hits give low values 0.978 | locus YJR043C, strain POL32, hits give low values 1 | locus YJR066W, strain TOR1, hits give low values 0.97
